Measured values taken from PubChem BioAssay.
Activity calls are given as the source filed them. Unless noted, the rule behind the calls is not given here.

Assays:
[1] = HepG2 liver cancer cell viability effects, profiling panel, resazurin fluorescence, 24 h, PK04 Diversity Set (AID 1172); conditions: higher = more signal
[2] = basal S. cerevisiae growth modulation, no modifier, primary screen, OD600, strain BY4716, 24 h, basal condition (AID 1173); conditions: OD600, 24 h, higher = more signal, called active from +8 up or from −8 down
[3] = MM1S myeloma cell viability, profiling panel, resazurin fluorescence, basal, 24 h, PK04 Diversity Set (AID 1174); conditions: higher = more signal, called active from +8 up or from −8 down;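 note: MM1S multiple myeloma cell line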
[4] = target: Dihydroorotate dehydrogenase (quinone), mitochondrial (Plasmodium falciparum (isolate 3D7)) (UniProt Q08210); assay: PfDHODH enzyme inhibitors, primary screen, biochemical, C-terminal His tag, absorbance 600 nm (AID 1175); conditions: DCIP absorbance 600 nm, higher = more signal, called active from +8 up or from −8 down;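 note: recombinant parasite enzyme with a five histidine tag at its C terminus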
[5] = P. aeruginosa biofilm formation inhibitors, primary screen, strain PAO1, LB-PBS medium, absorbance 600 nm (AID 1176); conditions: P. aeruginosa PAO1 growth/biofilm, A600, 12 h; higher = more signal
[6] = S. cerevisiae RM11-1a growth modifiers, primary screen, strain RM11-1a, OD600, basal, 24 h (AID 1177); conditions: OD600, 24 h, higher = more signal, called active from +8 up or from −8 down;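 note: cultures grown under basal conditions with no added stressor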
[7] = E. coli acrAB mutant growth effects, primary screen, E. coli filamentation inducers, strain DRC39, OD650, 24 h (AID 1178); conditions: higher = more signal, called active from +8 up or from −8 down;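 note: growth measured as culture turbidity by optical density at 650 nm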
[8] = E. coli acrAB mutant growth effects, primary screen, E. coli filamentation inducers, strain DRC39, OD650, 48 h (AID 1179);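 note: screen aims at cell division blockers that make cells filament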; conditions: E. coli DRC39 delta-acrAB growth, higher = more signal, called active from +8 up or from −8 down
[9] = RPMI8226 myeloma cell viability, profiling panel, resazurin fluorescence, basal, 24 h, PK04 Diversity Set (AID 1180); conditions: higher = more signal;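 note: RPMI8826 multiple myeloma cell line at 5000 cells per well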
[10] = target: E3 ubiquitin-protein ligase XIAP (Homo sapiens) (UniProt P98170); assay: XIAP binders, primary screen, biophysical, small-molecule microarray, fluorescence 635 nm (AID 1181); conditions: small-molecule microarray binding, higher = more signal;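 note: score merges 667 nm emission and signal to noise over triplicate slides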
[11] = system: XIP peptide (Xip251-270) binding; assay: small-molecule binders of XIP peptide, primary screen, biochemical, small-molecule microarray, fluorescence 635/667 nm, 0.1 µg/mL protein (AID 1182); conditions: fluorescent protein binding, 635 nm, higher = more signal, called active from +8 up or from −8 down
XIP peptide (Xip251-270) = assay: small-molecule binders of XIP peptide, primary screen, biochemical, small-molecule microarray, fluorescence 635/667 nm, 0.5 µg/mL protein (AID 1183); conditions: small-molecule microarray binding, fluorescence 635 nm; higher = more signal
[12] = Plasmodium falciparum growth inhibition, primary screen, strain 3D7, DAPI fluorescence, 100 nL (AID 1184);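 note: parasites grown inside human red blood cells in medium with human serum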; conditions: P. falciparum 3D7 growth, 3 d, higher = more signal
[13] = target: Homeobox protein Hox-A13 (Mus musculus) (UniProt Q62424); assay: inhibitors of HoxA13-DNA binding, primary screen, biochemical, fluorescence polarization, labeled oligonucleotide (AID 1185); conditions: 15 min, higher = more signal, called active from +8 up or from −8 down
[14] = inhibitors of hydroxyurea-induced Chk1 phosphorylation, primary screen, imaging, HeLa, phospho-Chk1 antibody, percent positive cells (AID 1186); conditions: hydroxyurea-induced phospho-Chk1 immunofluorescence imaging, higher = more signal
[15] = inhibitors of hydroxyurea-induced Chk1 phosphorylation, primary screen, imaging, HeLa, phospho-Chk1 nuclear intensity (AID 1187); conditions: hydroxyurea-induced phospho-Chk1 immunofluorescence imaging, higher = more signal

Sequence of E3 ubiquitin-protein ligase XIAP (Homo sapiens) (P98170 whole entry, looked up): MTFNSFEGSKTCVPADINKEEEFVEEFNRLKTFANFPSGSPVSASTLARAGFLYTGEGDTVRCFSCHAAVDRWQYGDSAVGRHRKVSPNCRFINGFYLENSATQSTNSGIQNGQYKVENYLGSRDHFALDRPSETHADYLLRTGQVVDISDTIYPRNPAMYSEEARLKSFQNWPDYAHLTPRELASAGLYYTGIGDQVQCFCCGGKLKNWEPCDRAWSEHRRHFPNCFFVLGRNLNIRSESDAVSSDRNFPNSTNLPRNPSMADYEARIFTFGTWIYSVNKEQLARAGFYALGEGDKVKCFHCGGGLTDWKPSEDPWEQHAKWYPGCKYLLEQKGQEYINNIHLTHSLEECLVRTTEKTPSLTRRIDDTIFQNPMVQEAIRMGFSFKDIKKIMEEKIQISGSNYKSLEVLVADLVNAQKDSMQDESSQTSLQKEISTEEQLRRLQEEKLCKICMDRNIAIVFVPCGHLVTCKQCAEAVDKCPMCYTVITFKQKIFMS
Sequence of Dihydroorotate dehydrogenase (quinone), mitochondrial (Plasmodium falciparum (isolate 3D7)) (Q08210 whole entry, looked up): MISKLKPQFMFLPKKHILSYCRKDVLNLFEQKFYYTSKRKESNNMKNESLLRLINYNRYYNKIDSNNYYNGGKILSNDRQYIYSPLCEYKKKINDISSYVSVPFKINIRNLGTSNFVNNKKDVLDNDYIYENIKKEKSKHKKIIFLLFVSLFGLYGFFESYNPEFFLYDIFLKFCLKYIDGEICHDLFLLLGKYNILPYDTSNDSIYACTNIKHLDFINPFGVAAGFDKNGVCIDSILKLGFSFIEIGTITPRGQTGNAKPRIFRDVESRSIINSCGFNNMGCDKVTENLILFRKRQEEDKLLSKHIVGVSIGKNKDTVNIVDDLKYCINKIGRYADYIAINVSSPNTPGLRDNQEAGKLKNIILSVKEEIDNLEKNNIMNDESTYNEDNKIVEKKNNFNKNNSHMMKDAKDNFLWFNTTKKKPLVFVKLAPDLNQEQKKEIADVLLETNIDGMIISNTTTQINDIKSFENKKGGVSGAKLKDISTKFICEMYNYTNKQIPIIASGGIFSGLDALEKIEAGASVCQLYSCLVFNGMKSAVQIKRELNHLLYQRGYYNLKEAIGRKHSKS
Sequence of Homeobox protein Hox-A13 (Mus musculus) (Q62424 whole entry, looked up): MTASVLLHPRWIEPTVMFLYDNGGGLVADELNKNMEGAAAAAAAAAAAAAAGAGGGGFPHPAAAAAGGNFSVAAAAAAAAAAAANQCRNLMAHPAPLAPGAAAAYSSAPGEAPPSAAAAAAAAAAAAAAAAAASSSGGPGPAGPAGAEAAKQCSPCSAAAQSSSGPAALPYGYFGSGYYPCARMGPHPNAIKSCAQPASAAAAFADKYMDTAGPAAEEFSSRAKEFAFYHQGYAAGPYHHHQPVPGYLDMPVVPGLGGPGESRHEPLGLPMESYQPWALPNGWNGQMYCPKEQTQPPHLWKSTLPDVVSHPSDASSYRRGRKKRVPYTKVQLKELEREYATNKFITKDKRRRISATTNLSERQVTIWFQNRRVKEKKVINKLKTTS

| SMILES | z-score [1] | z-score [2] | z-score [3] | composite z-score [4] | z-score [5] | z-score [6] | z-score [7] | z-score [8] | z-score [9] | composite z-score [10] | composite z-score [11] | composite z-score (XIP peptide (Xip251-270)) | z-score [12] | z-score [13] | z-score [14] | z-score [15] |
| --- | --- | --- | --- | --- | --- | --- | --- | --- | --- | --- | --- | --- | --- | --- | --- | --- |
| NCCCCCNC(=O)[C@@H]1C[C@@H]2C(=O)N[C@@H](Cc3ccccc3)C(=O)N2[C@@H]1c1cccc(OCCO)c1 | -0.837 | 1.04 (inactive) | -0.104 (inactive) | 0.251 (inactive) | 0.174 (inactive) | 0.606 (inactive) | -0.297 (inactive) | -0.457 (inactive) | -0.603 | 0.416 | 0.251 (inactive) | 0.595 | 0.304 | -4.39 (inactive) | -0.143 (inactive) | -0.223 (inactive) |
| C=CCC(OC(C)=O)[C@@H]1[C@@H](N(Cc2ccc(-c3cccc(C(F)(F)F)c3)o2)C(=O)c2ccc(-c3ccccc3)cc2)c2cc(OCCCO)ccc2N1C(=O)c1ccc(-c2ccccc2)cc1 (some centres not stated) | -0.645 | 1.03 (inactive) | 0.0516 (inactive) | 0.0524 (inactive) | 0.268 (inactive) | 0.609 (inactive) | -0.386 (inactive) | -0.487 (inactive) | 0.0033 | 0.0471 | -0.462 (inactive) | -1.09 | -0.29 | -0.737 (inactive) | 0.216 (inactive) | 0.187 (inactive) |
| [N-]=[N+]=NCc1ccccc1[C@H]1OC(c2ccc(OCCCO)cc2)=N[C@@]1(Cc1ccccc1)C(=O)NCc1ccccc1 | 0.294 | -0.223 (inactive) | -0.666 (inactive) | -0.407 (inactive) | 0.702 (inactive) | 0.747 (inactive) | 0.431 (inactive) | 0.0009 (inactive) | -0.34 | 0.58 | 0.212 (inactive) | 0.471 | -2.49 | 2.55 (inactive) | -0.287 (inactive) | -0.083 (inactive) |
| O=C1NC(=O)C2C1C=CC(C(O)C(c1ccccc1)c1ccccc1)N2Nc1ccc(Cl)cc1Cl (configuration not stated) | -2.23 | -2.63 (inactive) | -1.05 (inactive) | 0.125 (inactive) | 0.599 (inactive) | 1.17 (inactive) | -0.659 (inactive) | -0.712 (inactive) | -1.62 | 0.236 | 0.69 (inactive) | -0.0049 | -0.289 | -4.15 (inactive) | 0.735 (inactive) | 0.889 (inactive) |
| O=C(O)[C@@]1(CCS(=O)(=O)c2ccccc2)COC(c2ccc(OCCCO)cc2)=N1 | 0.444 | 0.0291 (inactive) | -0.21 (inactive) | 0.0614 (inactive) | -0.347 (inactive) | -0.197 (inactive) | -0.43 (inactive) | -0.216 (inactive) | 0.0149 | 0.0767 | -0.0596 (inactive) | -0.271 | 0.917 | -2.82 (inactive) | -0.333 (inactive) | -0.52 (inactive) |
| CC(C)(C)C(=O)N[C@@H](c1ccc(Cl)cc1)[C@]1(C)C[C@H]1C1CCCCC1 | -0.608 | -0.507 (inactive) | -0.385 (inactive) | -0.554 (inactive) | 1.03 (inactive) | 0.473 (inactive) | -0.196 (inactive) | -0.27 (inactive) | -0.231 | 0.261 | 0.398 (inactive) | 0.837 | -0.827 | 2.32 (inactive) | -1.19 (inactive) | -0.627 (inactive) |
| CC(C)(C)OC(=O)CC[C@]1(C(=O)NCC(O)CO)COC(c2ccc(OCCCO)cc2)=N1 (some centres not stated) | 0.245 | 0.525 (inactive) | 0.198 (inactive) | 0.563 (inactive) | 0.826 (inactive) | 1.51 (inactive) | 0.116 (inactive) | 0.0752 (inactive) | 0.467 | -0.181 | 0.273 (inactive) | 0.151 | -0.104 | -3.95 (inactive) | 0.505 (inactive) | 0.437 (inactive) |
| O=C1NC(=O)C2C1C=CC(C(O)c1cccc3ccccc13)N2Nc1ccccn1 (configuration not stated) | -0.692 | 0.268 (inactive) | -1.74 (inactive) | 0.305 (inactive) | 0.226 (inactive) | 0.798 (inactive) | -0.334 (inactive) | 0.638 (inactive) | -0.94 | 0.276 | -0.219 (inactive) | 0.395 | 0.181 | -1.71 (inactive) | -0.146 (inactive) | -0.382 (inactive) |
| COC(=O)C(CC#Cc1ccc2c(c1)[C@]1(C(=O)N2)[C@H](C(=O)O)[C@H]2C(=O)O[C@H](c3ccccc3)[C@H](c3ccccc3)N2[C@@H]1c1ccc(O)cc1)C(=O)OC | 0.0521 | 0.183 (inactive) | 0.395 (inactive) | -5.46 (inactive) | 1.03 (inactive) | 0.62 (inactive) | 0.569 (inactive) | -0.0012 (inactive) | -0.0124 | -0.165 | 0.12 (inactive) | 0.713 | 0.49 | -6.07 (inactive) | -0.287 (inactive) | -0.507 (inactive) |
| COc1ccc(COC2OC[C@]3(C)[C@H]4C5=C(CN3C(=O)OC(C)(C)C)[C@H](C)C(CO)C(CO)C5CC[C@@H]24)cc1 (some centres not stated) | -0.987 | 0.455 (inactive) | -2.38 (inactive) | -0.124 (inactive) | 1.03 (inactive) | 0.903 (inactive) | -0.806 (inactive) | -1.6 (inactive) | -1.19 | -0.02 | -0.188 (inactive) | 0.505 | -1.04 | -4.75 (inactive) | 0.721 (inactive) | 0.353 (inactive) |
| C=CC[C@]1(C(=O)N2CCCCC2)N=C(c2ccc(OCCCO)cc2)O[C@H]1c1ccccc1 | 1.77 | -2.06 (inactive) | 0.91 (inactive) | -0.309 (inactive) | -0.481 (inactive) | 0.646 (inactive) | 0.825 (inactive) | -0.189 (inactive) | 1.93 | -0.0563 | 0.754 (inactive) | 0.807 | -2.03 | -5.69 (inactive) | -0.0473 (inactive) | 0.452 (inactive) |
| CCCCC(O)C1C=CC2C(=O)N(c3ccccc3)C(=O)C2N1Nc1ccccc1F (configuration not stated) | -0.8 | -0.42 (inactive) | -0.459 (inactive) | -0.365 (inactive) | 1.14 (inactive) | -0.182 (inactive) | -0.221 (inactive) | 0.128 (inactive) | -0.786 | 0.691 | 0.335 (inactive) | 0.744 | 1.01 | -3.4 (inactive) | 0.772 (inactive) | -0.0522 (inactive) |
| COc1ccc([Si](C)(C)[C@H]2[C@H](CC(=O)N3CCC[C@H]3CO)O[C@@]3(C(=O)N(Cc4cccc(N5C(=O)c6cccc7cccc5c67)c4)c4ccccc43)[C@@H]2C)cc1 | -1.13 | 0.547 (inactive) | -0.712 (inactive) | -1.74 (inactive) | 0.495 (inactive) | 1 (inactive) | -0.672 (inactive) | -0.881 (inactive) | -1.28 | 0.013 | 0.397 (inactive) | 0.674 | -1.72 | -3.25 (inactive) | -0.0887 (inactive) | -0.429 (inactive) |
| COc1ccc([Si](C)(C)[C@H]2[C@H](CCO)O[C@@]3(C(=O)N(Cc4ccc(N5C(=O)COc6ccccc65)cc4)c4ccccc43)[C@@H]2C)cc1 | -1.97 | 0.573 (inactive) | -4.21 (inactive) | -0.349 (inactive) | 3.06 (inactive) | 3.3 (inactive) | 0.404 (inactive) | -0.288 (inactive) | -5.05 | 0.144 | 0.0409 (inactive) | 0.254 | -1.95 | -0.911 (inactive) | -0.661 (inactive) | -1.02 (inactive) |
| O=C1c2ccccc2[C@](Cc2ccccc2I)(C(=O)NC2CC2)[C@H](c2ccc(CO)cc2)N1C1CCCCC1 | -0.13 | 0.404 (inactive) | 0.516 (inactive) | 1.06 (inactive) | 0.304 (inactive) | 2.64 (inactive) | -0.0781 (inactive) | -0.585 (inactive) | 0.549 | -0.0426 | 0.247 (inactive) | 0.743 | -1.77 | -3.63 (inactive) | -0.199 (inactive) | -0.0711 (inactive) |
| C=CCOC(=O)[C@@H]1[C@H]2C(=O)O[C@H](c3ccccc3)[C@H](c3ccccc3)N2[C@H](c2ccc(OCCOC(=O)[C@@H]3C[C@@H]4C(=O)N[C@@H](Cc5ccccc5)C(=O)N4[C@@H]3c3ccc(O)cc3)cc2)[C@@]12C(=O)Nc1ccc(I)cc12 | -0.437 | 0.963 (inactive) | 0.372 (inactive) | -0.0246 (inactive) | 2.1 (inactive) | 1.91 (inactive) | -0.0033 (inactive) | -1.53 (inactive) | 0.411 | 0.104 | 0.895 (inactive) | 0.736 | -1.95 | -0.584 (inactive) | 0.193 (inactive) | 0.453 (inactive) |
| CC(C)C(CO)N1C(=O)[C@@H]2[C@H]3C(=O)OCC=C[C@H]3OC23C=CCN(C(C)C)C(=O)[C@@H]13 (some centres not stated) | 1.18 | 0.55 (inactive) | 0.713 (inactive) | 0.0658 (inactive) | -0.565 (inactive) | 0.73 (inactive) | 0.074 (inactive) | -0.137 (inactive) | 0.634 | -0.0719 | 1.63 (inactive) | -0.0455 | -0.499 | -4.02 (inactive) | 0.475 (inactive) | 0.305 (inactive) |
